# Of roughly 8,800 targets only a part is listed; those with a hit were picked by preference. About 0.5% of all pairs of compound and target were hits. A number with no mark means an inactive call.
# Experiments:
# Assay in all cases: log2 fold change, soluble protein after heating vs DMSO (PISA); higher = thermal stabilisation; K562 lysate, 10 uM; active = over 0.2 and 3.5 SD of the protein, either way, in both replicates (recomputed)
# alvocidib = compound: CN1CC[C@H](c2c(O)cc(O)c3c(=O)cc(-c4ccccc4Cl)oc23)[C@H](O)C1 [alvocidib]
# Procedure, shortened: (§1)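 Quantification was by TMTpro 16plex LC-MS/MS with equalised channel sums, applied to the supernatant after 21,000xg for 90 min. Samples were crude K562 extract at 1 mg/mL protein in PBS pH 7.4 with 1 mM MgCl2, treated with 10 μM compound for 30 min, heated for 3 min across 48°C-58°C, pooled and brought to 0.5% NP-40 at 4°C. Values are log-two fold changes in thermal stability relative to solvent controls, from duplicates.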
# Tubastatin A = compound: CN1CCc2c(c3ccccc3n2Cc2ccc(C(=O)NO)cc2)C1 [Tubastatin A]
# Procedure, shortened: as §1
# [1] = compound: CNC(=O)C1=CC=CC=C1NC2=NC(=NC=C2Cl)NC3=C(C=C(C=C3)N4CCOCC4)OC
# Procedure, shortened: as §1
# defactinib = compound: CNC(=O)c1ccc(Nc2ncc(C(F)(F)F)c(NCc3nccnc3N(C)S(C)(=O)=O)n2)cc1 [defactinib]
# Procedure, shortened: as §1
# [2] = compound: CNc1nc(-c2ccc3c(N)n[nH]c3c2)cc(N2C[C@@H](C(=O)NC3CCCCC3)CC[C@H]2C)n1
# Procedure, shortened: as §1
# encorafenib = compound: COC(=O)N[C@@H](C)CNc1nccc(-c2cn(C(C)C)nc2-c2cc(Cl)cc(NS(C)(=O)=O)c2F)n1 [encorafenib]
# Procedure, shortened: as §1
# [3] = compound: COC(=O)[C@H](CCSC)NC(=O)C1=C(C=C(C=C1)NC[C@H](CS)N)C2=CC=CC=C2
# Procedure, shortened: as §1
# alisertib = compound: COc1cc(Nc2ncc3c(n2)-c2ccc(Cl)cc2C(c2c(F)cccc2OC)=NC3)ccc1C(=O)O [alisertib]
# Procedure, shortened: as §1
# [4] = compound: COc1cc2nc(-c3cc(F)ccc3O)nc(N[C@@H]3CNC[C@H]3C(C)(C)O)c2cc1OC
# Procedure, shortened: as §1
# gefitinib = compound: COc1cc2ncnc(Nc3ccc(F)c(Cl)c3)c2cc1OCCCN1CCOCC1 [gefitinib]
# Procedure, shortened: as §1
# lapatinib = compound: CS(=O)(=O)CCNCc1ccc(-c2ccc3ncnc(Nc4ccc(OCc5cccc(F)c5)c(Cl)c4)c3c2)o1 [lapatinib]
# Procedure, shortened: as §1
# pictilisib = compound: CS(=O)(=O)N1CCN(Cc2cc3nc(-c4cccc5[nH]ncc45)nc(N4CCOCC4)c3s2)CC1 [pictilisib]
# Procedure, shortened: as §1
# crizotinib = compound: C[C@@H](Oc1cc(-c2cnn(C3CCNCC3)c2)cnc1N)c1c(Cl)ccc(F)c1Cl [crizotinib]
# Procedure, shortened: as §1
# [5] = compound: C[C@H](C1=CC=C(C=C1)C(=O)NC2=C3C=CNC3=NC=C2)N
# Procedure, shortened: as §1
# duvelisib = compound: C[C@H](Nc1ncnc2nc[nH]c12)c1cc2cccc(Cl)c2c(=O)n1-c1ccccc1 [duvelisib]
# Procedure, shortened: as §1
# gandotinib = compound: Cc1cc(Nc2cc(CN3CCOCC3)c3nc(C)c(Cc4ccc(Cl)cc4F)n3n2)n[nH]1 [gandotinib]
# Procedure, shortened: as §1
# tozasertib = compound: Cc1cc(Nc2cc(N3CCN(C)CC3)nc(Sc3ccc(NC(=O)C4CC4)cc3)n2)n[nH]1 [tozasertib]
# Procedure, shortened: as §1
# doramapimod = compound: Cc1ccc(-n2nc(C(C)(C)C)cc2NC(=O)Nc2ccc(OCCN3CCOCC3)c3ccccc23)cc1 [doramapimod]
# Procedure, shortened: as §1
# bafetinib = compound: Cc1ccc(NC(=O)c2ccc(CN3CC[C@H](N(C)C)C3)c(C(F)(F)F)c2)cc1Nc1nccc(-c2cncnc2)n1 [bafetinib]
# Procedure, shortened: as §1
# [6] = compound: Cc1cccc(CC(=O)N2CCc3c2ccc(-c2cn(C)c4ncnc(N)c24)c3F)n1
# Procedure, shortened: as §1
# Sequence of UniProt Q14807 (Q14807 whole entry, looked up): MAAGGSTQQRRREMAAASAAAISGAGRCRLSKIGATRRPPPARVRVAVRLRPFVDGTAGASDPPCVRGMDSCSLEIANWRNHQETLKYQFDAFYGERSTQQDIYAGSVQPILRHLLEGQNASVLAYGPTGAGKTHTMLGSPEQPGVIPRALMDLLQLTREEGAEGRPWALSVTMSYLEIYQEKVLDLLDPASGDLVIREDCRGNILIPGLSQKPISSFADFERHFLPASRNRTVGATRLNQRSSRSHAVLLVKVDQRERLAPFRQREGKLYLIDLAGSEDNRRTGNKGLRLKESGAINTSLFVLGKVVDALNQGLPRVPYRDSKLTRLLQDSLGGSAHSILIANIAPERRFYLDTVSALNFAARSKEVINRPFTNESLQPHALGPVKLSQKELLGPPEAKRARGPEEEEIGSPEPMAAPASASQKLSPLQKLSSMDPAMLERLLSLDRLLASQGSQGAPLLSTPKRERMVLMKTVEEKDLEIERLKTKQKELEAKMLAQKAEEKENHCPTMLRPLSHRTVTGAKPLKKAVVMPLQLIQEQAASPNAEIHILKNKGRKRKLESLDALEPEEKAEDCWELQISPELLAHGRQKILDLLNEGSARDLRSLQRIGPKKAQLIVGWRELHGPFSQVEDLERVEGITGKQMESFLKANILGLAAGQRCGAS
# Sequence of UniProt Q9H089 (Q9H089 whole entry, looked up): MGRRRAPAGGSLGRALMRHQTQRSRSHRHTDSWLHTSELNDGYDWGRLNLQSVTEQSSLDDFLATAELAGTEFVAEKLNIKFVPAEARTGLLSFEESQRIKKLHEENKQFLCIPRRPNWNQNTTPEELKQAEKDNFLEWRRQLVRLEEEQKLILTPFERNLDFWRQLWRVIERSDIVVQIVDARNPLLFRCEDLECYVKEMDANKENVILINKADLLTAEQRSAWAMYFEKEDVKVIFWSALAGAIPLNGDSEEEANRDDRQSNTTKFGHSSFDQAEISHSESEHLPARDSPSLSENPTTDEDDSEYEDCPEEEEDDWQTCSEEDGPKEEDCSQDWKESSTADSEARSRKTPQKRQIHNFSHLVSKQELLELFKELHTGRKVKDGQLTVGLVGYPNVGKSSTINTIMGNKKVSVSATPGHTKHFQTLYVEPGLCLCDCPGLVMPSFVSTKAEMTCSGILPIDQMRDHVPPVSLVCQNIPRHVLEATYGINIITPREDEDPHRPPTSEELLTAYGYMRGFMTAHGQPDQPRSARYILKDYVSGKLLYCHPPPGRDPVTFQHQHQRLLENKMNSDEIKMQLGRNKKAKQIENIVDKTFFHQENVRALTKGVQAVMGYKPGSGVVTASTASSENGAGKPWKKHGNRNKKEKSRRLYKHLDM
# Sequence of UniProt Q9BTE3 (Q9BTE3 whole entry, looked up): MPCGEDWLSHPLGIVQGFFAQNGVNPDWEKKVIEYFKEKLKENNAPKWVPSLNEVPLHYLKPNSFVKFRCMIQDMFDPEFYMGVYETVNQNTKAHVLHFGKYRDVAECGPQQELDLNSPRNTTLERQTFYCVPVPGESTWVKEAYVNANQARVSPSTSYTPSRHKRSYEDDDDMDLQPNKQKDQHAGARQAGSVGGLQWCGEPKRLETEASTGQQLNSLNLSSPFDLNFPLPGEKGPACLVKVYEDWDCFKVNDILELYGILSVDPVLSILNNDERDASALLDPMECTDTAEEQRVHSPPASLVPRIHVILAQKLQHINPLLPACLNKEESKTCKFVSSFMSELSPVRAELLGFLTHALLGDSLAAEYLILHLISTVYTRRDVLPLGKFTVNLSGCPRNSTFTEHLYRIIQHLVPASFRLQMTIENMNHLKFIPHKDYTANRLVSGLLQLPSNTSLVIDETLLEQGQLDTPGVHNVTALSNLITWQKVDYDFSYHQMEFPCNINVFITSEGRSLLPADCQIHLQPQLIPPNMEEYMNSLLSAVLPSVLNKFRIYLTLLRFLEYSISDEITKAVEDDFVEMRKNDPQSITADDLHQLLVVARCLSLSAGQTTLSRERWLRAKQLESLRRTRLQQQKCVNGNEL
# Sequence of UniProt Q9NZL9 (Q9NZL9 whole entry, looked up): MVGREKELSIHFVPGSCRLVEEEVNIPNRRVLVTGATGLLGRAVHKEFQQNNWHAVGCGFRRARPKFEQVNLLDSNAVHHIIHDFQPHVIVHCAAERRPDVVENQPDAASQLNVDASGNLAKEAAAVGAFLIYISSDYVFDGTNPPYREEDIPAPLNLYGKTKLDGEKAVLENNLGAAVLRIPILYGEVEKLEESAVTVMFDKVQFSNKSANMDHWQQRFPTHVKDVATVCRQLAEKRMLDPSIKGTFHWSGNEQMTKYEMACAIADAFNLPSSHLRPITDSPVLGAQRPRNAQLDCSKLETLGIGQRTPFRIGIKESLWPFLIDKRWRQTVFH
# Sequence of UniProt Q8N4N3 (Q8N4N3 whole entry, looked up): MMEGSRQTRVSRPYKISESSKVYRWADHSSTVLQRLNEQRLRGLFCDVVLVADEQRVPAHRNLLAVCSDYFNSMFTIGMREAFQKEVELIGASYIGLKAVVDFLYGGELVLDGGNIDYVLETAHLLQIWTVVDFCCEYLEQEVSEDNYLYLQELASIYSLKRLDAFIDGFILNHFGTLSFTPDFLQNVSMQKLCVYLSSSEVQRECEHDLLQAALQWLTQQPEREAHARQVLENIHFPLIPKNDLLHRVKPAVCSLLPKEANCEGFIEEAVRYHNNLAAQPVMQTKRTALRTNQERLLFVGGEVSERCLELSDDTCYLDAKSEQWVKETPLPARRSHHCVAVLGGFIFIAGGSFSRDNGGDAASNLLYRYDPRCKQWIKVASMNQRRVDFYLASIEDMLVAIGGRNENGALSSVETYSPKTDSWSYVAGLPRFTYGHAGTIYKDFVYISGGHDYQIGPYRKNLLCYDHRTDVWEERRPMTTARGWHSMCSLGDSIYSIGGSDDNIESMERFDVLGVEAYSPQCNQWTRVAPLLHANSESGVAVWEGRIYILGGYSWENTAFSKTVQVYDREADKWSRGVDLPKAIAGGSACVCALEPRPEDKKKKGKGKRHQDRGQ
# Sequence of UniProt Q9BV79 (Q9BV79 whole entry, looked up): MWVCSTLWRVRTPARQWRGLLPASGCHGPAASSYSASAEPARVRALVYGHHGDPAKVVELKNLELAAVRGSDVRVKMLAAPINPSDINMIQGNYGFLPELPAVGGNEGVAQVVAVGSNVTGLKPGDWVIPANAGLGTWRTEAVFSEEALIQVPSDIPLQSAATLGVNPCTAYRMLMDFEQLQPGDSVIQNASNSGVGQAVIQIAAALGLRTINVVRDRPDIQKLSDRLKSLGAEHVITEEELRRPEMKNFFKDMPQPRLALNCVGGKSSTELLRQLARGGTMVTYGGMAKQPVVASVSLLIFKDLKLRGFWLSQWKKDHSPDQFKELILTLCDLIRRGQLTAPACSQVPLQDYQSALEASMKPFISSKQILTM
# Sequence of UniProt Q96T76 (Q96T76 whole entry, looked up): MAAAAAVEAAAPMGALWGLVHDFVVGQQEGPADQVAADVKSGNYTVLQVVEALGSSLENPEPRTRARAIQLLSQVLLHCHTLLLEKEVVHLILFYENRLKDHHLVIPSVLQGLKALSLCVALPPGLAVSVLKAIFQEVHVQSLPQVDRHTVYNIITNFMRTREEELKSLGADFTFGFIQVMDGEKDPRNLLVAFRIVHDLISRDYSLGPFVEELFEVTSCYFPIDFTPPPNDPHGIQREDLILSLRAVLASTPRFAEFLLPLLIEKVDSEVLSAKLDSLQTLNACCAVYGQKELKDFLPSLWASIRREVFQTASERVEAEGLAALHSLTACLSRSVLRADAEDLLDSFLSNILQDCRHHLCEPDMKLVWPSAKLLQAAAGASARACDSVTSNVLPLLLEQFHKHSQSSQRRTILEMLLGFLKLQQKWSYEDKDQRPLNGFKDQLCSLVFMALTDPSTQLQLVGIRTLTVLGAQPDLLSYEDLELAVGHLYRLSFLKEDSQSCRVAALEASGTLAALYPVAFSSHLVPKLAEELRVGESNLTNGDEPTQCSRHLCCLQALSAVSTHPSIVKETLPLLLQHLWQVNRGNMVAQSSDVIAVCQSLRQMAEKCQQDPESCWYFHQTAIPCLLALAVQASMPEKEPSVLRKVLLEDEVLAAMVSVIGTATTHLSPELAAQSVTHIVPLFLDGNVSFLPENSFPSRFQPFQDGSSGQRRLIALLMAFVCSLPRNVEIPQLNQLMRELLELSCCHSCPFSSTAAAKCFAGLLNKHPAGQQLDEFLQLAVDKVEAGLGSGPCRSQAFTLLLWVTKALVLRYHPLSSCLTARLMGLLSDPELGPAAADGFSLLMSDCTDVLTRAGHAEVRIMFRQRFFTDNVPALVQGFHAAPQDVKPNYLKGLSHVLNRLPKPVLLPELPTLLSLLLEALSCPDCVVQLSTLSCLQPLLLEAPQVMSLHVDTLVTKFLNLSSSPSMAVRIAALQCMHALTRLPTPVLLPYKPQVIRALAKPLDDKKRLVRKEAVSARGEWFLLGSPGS
# Sequence of UniProt Q9Y250 (Q9Y250 whole entry, looked up): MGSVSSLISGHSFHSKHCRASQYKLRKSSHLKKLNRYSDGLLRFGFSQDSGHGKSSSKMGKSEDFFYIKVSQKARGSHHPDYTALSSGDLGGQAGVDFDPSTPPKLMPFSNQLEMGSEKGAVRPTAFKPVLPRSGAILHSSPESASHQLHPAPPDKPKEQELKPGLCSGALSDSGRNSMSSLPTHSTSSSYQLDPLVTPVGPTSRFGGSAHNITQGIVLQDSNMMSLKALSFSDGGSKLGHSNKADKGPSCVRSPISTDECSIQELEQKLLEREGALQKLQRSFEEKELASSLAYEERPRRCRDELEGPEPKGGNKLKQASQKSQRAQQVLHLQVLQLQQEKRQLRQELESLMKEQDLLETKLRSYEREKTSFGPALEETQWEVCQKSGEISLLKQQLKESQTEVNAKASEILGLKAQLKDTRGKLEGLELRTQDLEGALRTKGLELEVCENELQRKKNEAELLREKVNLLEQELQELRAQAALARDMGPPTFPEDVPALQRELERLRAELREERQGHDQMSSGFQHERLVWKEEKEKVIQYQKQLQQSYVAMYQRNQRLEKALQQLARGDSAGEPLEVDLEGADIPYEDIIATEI
Target,log2 fold change (alvocidib),log2 fold change (Tubastatin A),log2 fold change [1],log2 fold change (defactinib),log2 fold change [2],log2 fold change (encorafenib),log2 fold change [3],log2 fold change (alisertib),log2 fold change [4],log2 fold change (gefitinib),log2 fold change (lapatinib),log2 fold change (pictilisib),log2 fold change (crizotinib),log2 fold change [5],log2 fold change (duvelisib),log2 fold change (gandotinib),log2 fold change (tozasertib),log2 fold change (doramapimod),log2 fold change (bafetinib),log2 fold change [6]
MAT2B (UniProt Q9NZL9),-0.028,0.063,-0.013,0.003,-0.01,-0.009,-0.006,0.032,0.016,-0.006,0.008,-0.028,0.007,0.063,-0.031,-0.02,0.019,-0.023,-0.007,0.005
KLHL36 (UniProt Q8N4N3),0.046,0.04,-0.032,0.039,0.017,0.031,-0.078,0.032,-0.009,-0.074,-0.045,-0.006,0.021,-0.075,-0.02,-0.013,0.014,-0.129,0.022,-0.052
MIF4GD isoform 3 (UniProt A9UHW6),0.021,0.014,0.002,-0.01,-0.066,-0.012,0.01,-0.037,0.007,0.049,-0.008,-0.054,0.012,0.023,0.041,0.021,0.005,0.025,-0.03,0.013
MMS19 isoform 8 (UniProt Q96T76),0.008,-0.144,0,-0.027,0.007,0.014,0.128,0.002,0.001,-0.022,-0.03,-0.04,-0.074,0.049,-0.003,-0.101,-0.004,0.023,-0.066,0.004
MAP3K4 (UniProt Q9Y6R4),-0.027,-0.113,0.366 (active),0.071,-0.018,-0.171,0.128,-0.028,-0.045,0.081,-0.02,0.009,0.033,0.064,-0.017,0.034,0.092,0.073,-0.031,-0.041
MECR (UniProt Q9BV79),0.018,0.014,0.01,0.007,0.053,-0.06,0.049,0,0.04,-0.011,-0.028,-0.038,0.007,-0.11,0.007,0.045,0.007,0.02,-0.005,0.013
KIF22 (UniProt Q14807),-0.121,0.099,-0.059,0.175,0.137,0.012,-0.017,0.011,0.171,-0.013,-0.149,-0.07,-0.29,-0.201,-0.02,0.238,-0.043,-0.009,-0.068,0.33
KIF11 (UniProt P52732),0.008,-0.107,0.035,-0.007,-0.022,0.034,0.032,-0.013,-0.003,0.016,0,0.021,0.001,-0.03,0.017,-0.042,0.006,0.014,-0.014,0.063
LYN (UniProt P07948),0.026,-0.046,0.203,0.076,-0.092,-0.01,-0.072,0.171,0.26,-0.006,-0.184,-0.036,0.093,-0.079,-0.042,0.551,0.11,0.026,0.763 (active),-0.005
LSG1 (UniProt Q9H089),-0.079,-0.016,-0.046,0.003,-0.077,0.046,0.303 (active),-0.017,-0.028,-0.059,-0.002,-0.044,-0.191,-0.099,-0.075,0.037,-0.03,0.085,-0.077,0.072
MAP2K2 (UniProt P36507),0.022,-0.026,0.198,0.036,0.015,-0.046,-0.006,-0.013,0.009,-0.013,-0.048,0.015,0.039,0.207,0.012,-0.065,0.282,-0.058,-0.063,-0.015
MAP2K3 isoform 3 (UniProt P46734),0.05,-0.066,0.139,0.017,-0.055,-0.011,0.169,0,-0.171,-0.087,-0.014,-0.102,-0.043,-0.021,0.124,0.038,0.017,-0.047,-0.012,-0.035
MAD2L1BP isoform 3 (UniProt Q15013),0.047,-0.135,0.088,0.068,-0.012,0.138,0.234,0.052,-0.009,-0.054,0.017,-0.155,-0.094,0.022,0.048,-0.009,-0.071,0.12,-0.041,0.008
LZTS1 (UniProt Q9Y250),0.054,0.326,-0.037,-0.101,0.709,-0.071,0.001,-0.022,0.129,-0.08,-0.136,-0.222,-0.821,-0.233,0.308,-0.137,-0.1,0.177,-0.268,0.083
MRPL19 (UniProt P49406),-0.056,-0.119,-0.036,-0.005,-0.052,-0.003,0.042,0.037,-0.03,0.043,-0.026,-0.024,-0.071,-0.094,-0.026,0.029,0.014,0.011,-0.048,0.051
MCMBP (UniProt Q9BTE3),0.035,-0.078,0.029,0.041,-0.003,-0.001,0.074,0.005,0,0.011,0.008,-0.027,-0.032,0.048,0.002,-0.083,-0.007,-0.001,-0.007,-0.048

# Reference: the supplement of paper PMC10849652
